TDP1 cell noCPT: qHTS for Inhibitors of human tyrosyl-DNA phosphodiesterase 1 (TDP1): qHTS in cells in absence of CPT; DT40 Tdp1-/- hTDP1 cells, no CPT, ATP luminescence, 48 h; Potency, µM (series often up to 46.2 µM), most hits filed as inhibitors; 420,000 tested, 15% active; AID 686978, 2013; note: nearly all actives have a fitted effect of over 55% in size
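Cells were dispensed at 400 per well, compounds added by pin tool, plates incubated ≥48 hr at 37 °C, then CellTiter-Glo added for 30 min at room temperature before luminescence reading. Line: DT40 Tdp1-/- complemented with hTDP1; camptothecin omitted.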
uPA surface inh: inhibitors of cell surface uPA generation; cell surface uPA generation assay, qHTS; Potency, µM (doses to about 38.3 µM), actives largely listed as inhibitors; 330,000 tested, 0.31% active; active = well fitted inhibition curve with a large enough effect; inconclusive = small, poorly fitted or top-dose-only effect; inactive = no such curve, though single readings can be large or run the other way; tested in mouse RAW 264.7 cells; note: nearly all actives have a fitted effect of over 55% in size
TDP1 cell CPT: DT40-hTDP1 cell growth loss with CPT. chicken DT40 Tdp1-/-;hTDP1 cells + 20 nM CPT, ATP luminescence, 48 h. Potency, µM (top dose mostly 46.2 µM), most hits filed as inhibitors. 420,000 tested, 12% active; note: nearly all actives have a fitted effect of over 55% in size
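Cell growth measured by CellTiter-Glo luminescence after a minimum 48 h, 37 C compound exposure with 20 nM CPT in Tdp1-knockout DT40 cells stably expressing hTDP1, seeded 400/well; qHTS titration format.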
HT1080 IDH1KD tx: toxicity to HT-1080 IDH1 knockdown cells (counter line). HT-1080 IDH1 knockdown viability, ATP luminescence, 48 h. 360,000 tested, 2% active. Potency, µM (titrated, usually from 46.1 µM), usual class: cytotoxic. AID 686971
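Luminescent ATP read-out (CellTiter-Glo, 10 min at room temperature) after 48 h compound exposure at 37 °C gave viability of IDH1-knockdown HT-1080 cells. Activity was normalised to DMSO and cell-free wells, then fitted as concentration-response curves.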
HT1080NT lethal: kills 2HG-producing HT-1080-NT fibrosarcoma cells; HT-1080-NT fibrosarcoma viability, CellTiter-Glo ATP luminescence, 48 h; Potency, µM (doses to about 46.1 µM), actives largely listed as cytotoxic; 360,000 tested, 1.6% active; AID 686970;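 note: NT is the 2HG producing partner of a matched IDH1 knockdown line; nearly all actives have a fitted effect of over 55% in size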
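Compounds were tested in concentration-response format on HT-1080-NT cells for 48 hours at 37 degrees C. Cell viability came from CellTiter-Glo luminescence; curves were classified by r2, response magnitude and activity.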
IL-1B inflam inh: blocks inflammasome-driven IL-1 beta release | AID 743279 | 360,000 tested, 4.7% active | activity change, % at 57.5 µM | THP-1 LPS/ATP IL-1B secretion, AlphaLISA, 16 h; hits give low values; in the data active = activity change below about -50%; inconclusive = mostly about -30% to -49%
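Secreted IL-1B measured by AlphaLISA bead assay after 16 h compound exposure of THP-1 cells; compounds (final up to 57.5 uM) added 1 h before LPS (250 ng/mL) and ATP (1.25 mM) stimulation; lower signal means less secretion.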
Hits are given with their value; . = inactive; ? = inconclusive; / = no result given; [ ] = dose if it differs, or a comment. This is a sample that favours compounds with a hit; in the whole collection about 19% have one here. Unless noted, calls come from the whole dose curve; as a rule, active = well fitted curve in the direction sought with a large enough effect; inconclusive = small, poorly fitted or top-dose-only effect, or another doubt; inactive = no such curve, though single readings can be large; an effect the other way counts as inactive or inconclusive.

SMILES	TDP1 cell noCPT	uPA surface inh	TDP1 cell CPT	HT1080 IDH1KD tx	HT1080NT lethal	IL-1B inflam inh
CCO[C@H]1OC(C(=O)NCc2ccccc2)=C[C@@H](C2CCCCC2)[C@@H]1CCCO	16.4µM	.	18.4µM	.	.	.
Cc1cccc(NC(=O)C(C)Oc2ccc(C)nc2[N+](=O)[O-])c1 (configuration not stated)	.	.	.	.	.	.
C=CCn1cnc2c(nnn2-c2ccc(C)c(C)c2)c1=O	.	.	.	.	.	.
Cc1ccc(-c2ccc([C@H]3[C@@H]4C=CCC[C@@]4(C)C(=O)N3Cc3ccccc3)c(F)c2)cc1	?	.	?	.	.	.
COc1ccccc1Nc1ncnc2c1c(C)c(C)n2CCCN(C)C	?	.	18.4µM	.	.	?
CC1CCN(C2=C(NS(=O)(=O)c3ccccc3)C(=O)c3ccccc3C2=O)CC1	?	.	?	?	.	-73.6
COc1cc(-c2nc(C)cnc2C)cc2c1OCCN(C(=O)Cn1nc(-c3ccccc3)c3ccccc3c1=O)C2	.	/	.[9.04 µM]	/	/	/
COc1ccccc1NC(=O)c1ccccc1-c1nc(-c2ccccc2OC)no1	6.3µM	/	14µM	?	.	.
COc1ccc(NC(=O)COC(=O)CCC(=O)c2cccs2)cc1OC	.	.	.	.	.	.
CN=C(Nc1ccc(C(=O)OC)s1)c1ccc(Cl)cc1	.	.	.	.	.	.
O=C(CS(=O)CC(=O)NC12CC3CC(CC(C3)C1)C2)Nc1ccc(F)cc1 (configuration not stated)	.	.	.	.	.	.
O=C1CN(C(=O)c2cc([N+](=O)[O-])ccc2Cl)C(c2ccc(F)cc2)c2cc(F)ccc2N1 (configuration not stated)	15µM	.	?	.	.	.
C[C@H]1CN([C@@H](C)CO)C(=O)c2cc(C#CCC3CCCC3)cnc2O[C@@H]1CN(C)C(=O)CC1CC1	?	/	?	.	.	.
O=C(NCCc1ccccc1C(F)(F)F)C1CCC(=O)N(C2CC2)C1 (configuration not stated)	.	.	.	.	.	.
O=C(Nc1cnns1)Oc1ccccc1	.	/	.	.	.	.
O=C(Nc1cnc2ccccn2c1=O)c1ccc(Cl)cc1	.	/	.	.	.	.
COc1ccc(-c2onc(C)c2C)cc1S(=O)(=O)N1CCc2ccccc21	?	/	16µM	/	/	/
Cc1ccc(NC(=S)N(C)Cc2cn(C)c3ccccc23)cc1	?	.	16.4µM	?	.	.
COc1cccc(CN(C)Cc2cc(=O)oc3c(C)c(C)ccc23)c1	?	.	13µM	.	.	.
Cc1ccc(NC(=O)c2cc(-c3ccc(Br)s3)nc3ccccc23)cc1F	.	/	?	/	/	/
O=[N+]([O-])c1cc(Cl)cc(/C=N/NC(=S)Nc2ccc(S(=O)(=O)N3CCOCC3)cc2)c1O	?	.	?	3.7µM	?	.
COc1ccccc1C(=O)Nc1cccc(C(=O)c2ccccc2)c1	?	.	?	.	.	.
Cc1ccc(NC(=O)CN2c3cccc4cccc(c34)S2(=O)=O)cc1S(=O)(=O)N1CCOCC1	18µM	.	?	.	.	.
CCCCC1CCC(C(=O)N2CC(=O)Nc3ccc(Br)cc3C2c2ccc(F)cc2)CC1 (configuration not stated)	13µM	/	23µM	/	/	/
CCOC(=O)C1CCCN(c2cc(C)nc3c(-c4ccccc4OC)c(C)nn23)C1 (configuration not stated)	?	/	13µM	/	/	/
CCC(c1nnnn1CCOC)N(Cc1cc2c(C)cc(C)cc2[nH]c1=O)CC1CCCO1 (configuration not stated)	?	/	?	?	.[9.24 µM]	.
COC(=O)N1CCCCC1c1cc(C(=O)NCc2ccc(Cl)c(Cl)c2)no1 (configuration not stated)	?	/	?	.	.	.
Cc1cccc(N2CCN(c3ncnc4onc(-c5ccc(F)cc5)c34)CC2C)c1 (configuration not stated)	15µM	/	16µM	/	/	/
Cc1ccc(S(=O)(=O)CCC(=O)Nc2ccccc2N2CCCC2)cc1	.	.	?	.	.[9.24 µM]	.
Cc1cccc(C(=O)Nc2ccc(C(=O)c3ccccc3)cc2)c1	?	.	?	.	.	-80

Bioassay records from PubChem BioAssay.
